This is an account of results in the supplement of paper PMC8728848.

Assay in all cases: glycan array binding signal (z-score within array); higher = stronger binding
Settings in all cases: glycan notation: IUPAC condensed, linker removed

For experiment [1], the target named is Man(b1-4)GlcNAc. The method, boiled down: (§1)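 From the Consortium for Functional Glycomics database, 3228 arrays were curated, keeping only those whose protein sequence was available. Binding is given as a within-array Z-score averaged across arrays sharing a protein sequence and across linkers. Negative Z-scores can be read as non-binding.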
Experiment [2] has as its target Neu5Ac(a2-3)Gal(b1-3)GalNAc(b1-4)[Neu5Ac(a2-3)]Gal(b1-4)Glc. The method, boiled down:
as §1

Experiment [3] addresses Neu5Ac(a2-3)Gal(b1-3)GlcNAc(b1-6)GalNAc. In outline: as §1
For experiment [4], the target named is Neu5Ac(a2-3)Gal(b1-4)GlcNAc(b1-2)Man(a1-3)[Neu5Ac(a2-6)Gal(b1-4)GlcNAc(b1-2)Man(a1-6)]Man(b1-4)GlcNAc(b1-4)GlcNAc. The method, boiled down:
as §1

The target of experiment [5] is Neu5Ac(a2-3)Gal(b1-4)GlcNAc(b1-3)Gal. The method, boiled down:
as §1

The target of experiment [6] is Neu5Ac(a2-3)Gal(b1-4)GlcNAc(b1-6)GalNAc. In outline:
as §1

Experiment [7] deals with Neu5Ac(a2-3)Gal6S(b1-4)GlcNAc. In outline: as §1
In experiment [8] the target is Neu5Ac(a2-6)Gal(b1-4)GlcNAc(b1-2)Man(a1-6)[Gal(b1-4)GlcNAc(b1-2)Man(a1-3)]Man(b1-4)GlcNAc(b1-4)GlcNAc. In outline: as §1
For experiment [9], the target named is Neu5Ac(a2-6)GalNAc(b1-4)GlcNAc6S. In outline:
as §1

Experiment [10] deals with Neu5Ac(a2-8)Neu5Ac(a2-3)Gal(b1-3)GalNAc(b1-4)[Neu5Ac(a2-8)Neu5Ac(a2-3)]Gal(b1-4)Glc. The method, boiled down:
as §1

Experiment [11] addresses Neu5Ac(a2-8)Neu5Ac(a2-8)Neu5Ac(a2-8)Neu5Ac(a2-3)[GalNAc(b1-4)]Gal(b1-4)Glc. In outline: as §1
Experiment [12] has as its target Neu5Gc(a2-3)Gal(b1-4)Glc. In outline:
as §1

Only a selection was taken, and the strongest signals are over-represented in it overall.

B1: DC-ASGPR S+GEE (Homo sapiens) (protein)
chain: MTRTYENFQYLENKVKVQGFKNGPLPLQSLLQRLRSGPCHLLLSLGLGLLLLVIICVVGFQNSKFQRDLVTLRTDFSNFTSNTVAEIQALTSQGSSLEETIASLKAEVEGFKQERQAVHSEMLLRVQQLVQDLKKLTCQVATINNNGEEASTEGTCCPVNWVEHQDSCYWFSHSGMSWAEAEKYCQLKNAHLVVINSREEQNFVQKYLGSAYTWMGLSDPEGAWKWVDGTDYATGFQNWKPGQPDDWQGHGLGGGEDCAHFHPDGRWNDDVCQRPYHWVCEAGLGQTSQESH
B1: the “glycan array binding signal (z-score)” value in [1] was -0.339; in experiment [2], -0.329; in [3] it was 4.84; in experiment [4], -0.297; in experiment [5], -0.325; in experiment [6] it was 4.38. In addition, the “glycan array binding signal (z-score)” value in [7] is -0.32; in experiment [8], -0.355; in experiment [9], 0.608; in experiment [10], -0.342; in experiment [11] it was 1.61; in experiment [12], -0.351.
